# Shown are actives, neighbours in structure and some others; about 11% of the full set was active somewhere.
# HP1b chromo inh: HP1-beta chromodomain-methylated histone interaction inhibition; 390,000 compounds, 0.56% hits; Potency, µM (titrated, usually from 114 µM), for the others: at the highest dose activity change, negative = inhibition, usual class: inhibitors; AlphaScreen HP1-beta / biotin-H3K9me3 peptide binding; further: potency means the concentration at half of the fitted maximal effect; nearly all actives have a fitted effect of over 70% in size
# Target sequence (P83916 whole entry, looked up): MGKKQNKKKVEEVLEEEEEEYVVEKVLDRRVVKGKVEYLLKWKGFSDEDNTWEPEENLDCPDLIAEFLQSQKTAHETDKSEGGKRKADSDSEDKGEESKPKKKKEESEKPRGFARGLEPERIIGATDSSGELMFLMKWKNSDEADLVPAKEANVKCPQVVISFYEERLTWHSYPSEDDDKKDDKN
#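 AlphaScreen: HP1-beta (50 nM) preformed 30 min with biotin-H3(1-18)K9me3 peptide (50 nM) in PBS pH 7.4, 0.01% Tween-20. Compound added for 30 min at RT, then streptavidin donor/nickel chelate acceptor beads (10 ug/mL) for 30 min.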
# L3MBTL1 block: L3MBTL1 (human) inhibition | Q9Y468 | AlphaScreen L3MBTL1–H3K9me1 peptide binding | Potency, µM (series often up to 57.1 µM), inactives show top-dose activity, negative = inhibition, most hits filed as inhibitors | 230,000 compounds, 0.66% hits | AID 485360; further: potency means the concentration at half of the fitted maximal effect; on the % scale 0 is the no-effect control and ±100 the full control effect; nearly all actives have a fitted effect of over 60% in size
#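 First, the protein-peptide complex forms for 30 min at room temperature (L3MBTL1 50 nM, biotinylated H3K9me1 peptide 75 nM). Next, compounds are pin-transferred and incubated 30 min. Finally, AlphaScreen beads are added and read after 30 min.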
# PI5P4K alpha inh: PI5P4K alpha (human) kinase inhibition | P48426 | max response, % | 330,000 compounds, 1.2% hits | PI5P4Kalpha enzyme, ADP-Glo luminescence, 60 min; active compounds read low; active means max response of -50% or lower; inconclusive means between -30% and -50%; inactive means -30% or higher; further: value at the top dose of about 77 µM; on the % scale 0 is the no-effect control and ±100 the full control effect
#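 Reactions run in 0.038 M HEPES pH 7.4, 0.28 mM EGTA, 0.1% CHAPS and 5% DMSO, with PI5P4Kalpha, substrate, compound and 5 microM ATP final, one hour at room temperature. Readout is ADP-Glo luminescence.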
# JMJD2A Tudor: JMJD2A Tudor domain (human) inhibition | 390,000 compounds, 4.4% hits | O75164 | AID 504339 | Potency, µM (series often up to 114 µM), without a hit: at the highest dose activity change, negative = inhibition, hits mostly inhibitors | AlphaScreen JMJD2A-Tudor / H3K4me3 peptide binding; further: potency means the concentration at half of the fitted maximal effect; on the % scale 0 is the no-effect control and ±100 the full control effect; nearly all actives have a fitted effect of over 50% in size
# BAZ2B block: blocks human BAZ2B; Q9UIF8; AlphaScreen BAZ2B-H3K14Ac peptide displacement; Potency, µM (series often up to 114 µM), for the others: at the top dose activity change, negative = inhibition, usual class: inhibitors; 360,000 compounds, 4.4% hits; AID 504333; further: potency means the concentration at half of the fitted maximal effect; on the % scale 0 is the no-effect control and ±100 the full control effect; nearly all actives have a fitted effect of over 60% in size
#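 Multi-concentration screen (max 110 uM) measuring displacement of acetylated histone H3 peptide from BAZ2B by AlphaScreen, using 50 nM protein, 50 nM peptide and 10 ug/mL streptavidin donor plus Ni-chelate acceptor beads.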
# G9a block: blocks human histone lysine methyltransferase G9a; Q96KQ7; G9a H3K9 monomethylation, AlphaScreen, 2 h; Potency, µM (titrated, usually from 102 µM), for the others: top-dose activity, negative = inhibition, hits mostly inhibitors; 350,000 compounds, 8.8% hits; AID 504332; further: potency means the concentration at half of the fitted maximal effect; on the % scale 0 is the no-effect control and ±100 the full control effect; nearly all actives have a fitted effect of over 75% in size
# Target sequence (Q96KQ7 913-1193 limits assumed): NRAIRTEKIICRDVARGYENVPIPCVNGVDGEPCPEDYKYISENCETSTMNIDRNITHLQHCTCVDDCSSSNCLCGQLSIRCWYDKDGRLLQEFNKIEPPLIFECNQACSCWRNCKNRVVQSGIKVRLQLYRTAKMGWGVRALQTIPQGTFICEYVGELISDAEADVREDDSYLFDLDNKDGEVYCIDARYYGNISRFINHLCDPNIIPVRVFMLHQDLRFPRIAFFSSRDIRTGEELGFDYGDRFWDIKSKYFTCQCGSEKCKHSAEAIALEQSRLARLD
#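 G9a (20 nM) preincubated 15 min RT with compounds, then 500 nM biotinylated H3K9 peptide and 20 uM SAM added; 2 h RT reaction. Monomethyl-H3K9 product detected by AlphaScreen with anti-H3K9me1 antibody, streptavidin donor and anti-rabbit IgG acceptor beads.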
# The depositor's hits bear a star; ? = inconclusive; nt = no result given; ! = not active in a repeat; [ ] = dose if it differs, or a comment. Unless noted, the call rests on the fitted dose curve; in most records, active means well fitted inhibition curve with a large enough effect; inconclusive means small, poorly fitted or top-dose-only effect; inactive means no such curve, though single readings can be large or run the other way.
SMILES,HP1b chromo inh,L3MBTL1 block,PI5P4K alpha inh,JMJD2A Tudor,BAZ2B block,G9a block
CCCS(=O)(=O)N1CCN(CC2CC3C=CC2C3)CC1 (stereo unspecified),?,-0.1%,1.4,-28.1%[11.4 µM],50.1µM*,5.62µM*
O=C(O)CCNc1cc(N2CCN(C(=O)c3ccco3)CC2)c2noc3c2c1C(=O)c1ccccc1-3,?,nt,-58.4*,17.8µM*,12.6µM*,10µM*
O=C(NCc1ccccn1)c1ccc2c(=O)n(CCc3ccccc3)c(=O)[nH]c2c1,74.5%,4.8%,?,-10.9%,-21.4%,?
COc1ccc(-n2ncc3c2ncn2nc(COc4ccc(Cl)cc4)nc32)cc1,45.0%,nt,nt,-6.2%,-1.2%,8.8%[59 µM]
Cc1ccc(C)c(S(=O)(=O)N2CCN(C(=O)/C=C/c3ccco3)CC2)c1,?,?,-61.1*,44.7µM*,?,-21.2%[12.7 µM]
Cc1c(NC(=S)N/N=C/c2ccc([N+](=O)[O-])cc2O)c(=O)n(-c2ccccc2)n1C,28.5%,nt,?,44.7µM*,14.1µM*,1.5%
Cc1ccccn1,nt,nt,nt,nt,nt,-2.6%[12.7 µM]
COc1ccc(O)c(/C=N/NC(=O)c2ccc(OCc3cccc(Br)c3)cc2)c1,19.2%,-2.7%,nt,35.5µM*,?,34.5%[2.33 µM]
CC1CCN(Cc2ccc(NC(=O)CC3Oc4ccccc4NC3=O)cc2)CC1 (stereo unspecified),34.4%,nt,-1.9,-26.9%,8.9%,50.1µM*
CSc1nnc(-c2cc[n+](C)cc2)n1CCO,7.2%,1.4%,-6.8,89.1µM*,6.3%,7.94µM*
CCCS(=O)(=O)NC(=O)C1(C)CCCN(C(=O)c2cc(F)cc(F)c2)C1 (stereo unspecified),nt,nt,1.6,nt,nt,nt
C=CCNCCCOc1ccc(C(C)(C)c2ccccc2)cc1,?,0.7%,3.4,1.58µM*,39.8µM*,10µM*
COc1ccccc1C(=O)NNC(=S)NC(=O)c1sc2ccccc2c1Cl,-23.8%,12.0%,?,-31.8%,10.2%,13.6%[59 µM]
S=c1[nH]nc(-c2ccccn2)n1/N=C/c1ccccc1,-2.8%,?,-1.9,2.82µM*,11.2µM*,?
Cc1cccc(Cn2c(=O)n(Cc3ccc4c(c3)OCO4)c(=O)c3oc4ccccc4c32)c1,55.5%,nt,nt,6.2%,-3.8%,6.1%[59 µM]
Cc1[nH]c2ccccc2c1C1C(c2ccccc2)=NN=C(C(C)C)N1O (stereo unspecified),0.6%,14.5%[11.4 µM],nt,-33.8%,-30.6%,6.31µM*
Cc1cc(=O)[nH]c2nnc(SCc3ccc(Cl)c(Cl)c3)n12,5.2%,nt,nt,-16.2%,-3.0%,3.6%[59 µM]
O=C(O)C1Sc2[nH]c(=O)sc2C2c3cc(Br)ccc3OC(=O)C12 (stereo unspecified),?,nt,-28.7,-28.4%,?,nt
COC(=O)CNC(=O)CN1C(=O)N(c2ccccc2)C(N(O)C(=O)Nc2ccccc2)C1(C)C (stereo unspecified),30.4%,5.5%,10.5,-2.2%,-33.8%,?
COc1ccc(OC)c(-n2c(=O)[nH]c3cc(C(=O)NCCc4ccc(OC)c(OC)c4)ccc3c2=O)c1,47.6%,nt,nt,-3.1%,2.8%,5.3%[59 µM]
CC(C)=CCc1c(O)cc(O)c2c(=O)c3c(CC=C(C)C)c(O)ccc3oc12,-22.9%,nt,?,56.2µM*,nt,nt
COc1cccc(/C=N/n2c(C3CCCCC3)n[nH]c2=S)c1OC,36.5%,nt,0.7,?,6.3%,?
CC(=O)NC(c1ccc(Cl)cc1)c1c(O)ccc2ccc(O)cc12 (stereo unspecified),3.6%,-15.7%,-29.0,-34.4%,-27.4%,39.8µM*
Clc1ccc(-c2csc(Nc3ccccc3)[n+]2Cc2ccco2)c(Cl)c1,?,-2.5%,3.1,-36.0%,25.1µM*,31.6µM*
CCN1CCCC1CNC(=O)c1cc2c(-c3ccc(Cl)cc3)nn(C)c2s1 (stereo unspecified),4.0%,nt,-1.6,-33.8%,-26.8%,79.4µM*
SMILES,HP1b chromo inh,L3MBTL1 block,PI5P4K alpha inh,JMJD2A Tudor,BAZ2B block,G9a block
COc1ccccc1C(O)c1nccn1C (stereo unspecified),13.2%,nt,-7.2,-22.7%,-7.4%,?
Cc1cccc(N2CCN(C(=O)CCc3nnc4n(CC(C)C)c(=O)c5ccccc5n34)CC2)c1C,13.1%,nt,nt,-5.8%,-2.5%,-36.1%[59 µM]
COc1cccc(NC(=O)CSc2ccc3nnc(-c4ccccn4)n3n2)c1,45.8%,nt,-2.2,?,0.9%,-19.3%
CC(=O)c1ccc(NC(=O)Cn2cnc3nc4c(cc3c2=O)CC(C)CC4)cc1 (stereo unspecified),23.0%[57 µM],nt,nt,1.6%,-2.0%,5.5%[59 µM]
Cc1ccc(C(=O)OCc2cc(=O)n3nc(CC(C)C)sc3n2)cc1,-5.8%,nt,nt,-7.7%,-1.7%,1.0%[59 µM]
N#Cc1c(Cl)nsc1NC(=O)c1ccccc1,26.4%,34.1%,-53.8*,-8.7%,-0.7%,?
O=C(c1cc2ccccc2cc1O)N1CCCC(C(F)(F)F)C1 (stereo unspecified),26.2%,nt,6.8,-14.7%,79.4µM*,nt
COc1ccc(CCNC(=O)CSc2nc3ccccc3nc2Cc2ccc(Cl)cc2)cc1OC,0.3%[57 µM],nt,nt,-9.7%,-22.5%,-5.0%[59 µM]
Cc1cc(Nc2ccc(C)c(C)c2)n2cnnc2n1,36.7%,nt,nt,-8.8%,4.1%,-0.2%[59 µM]
Clc1nc(NCC2CCCO2)c2[nH]cnc2n1 (stereo unspecified),18.4%[57 µM],nt,nt,-6.9%[57.1 µM],nt,nt
Nc1ccc(-c2n[nH]c(=O)c3ccccc23)cc1N,-11.0%,-17.9%[11.4 µM],nt,-32.1%,-11.5%,8.91µM*
COc1ccc(Cn2ccc3nc(C)c(C(=O)Nc4ccc(OC(F)(F)F)cc4)cc3c2=O)cc1,15.3%,nt,nt,-20.0%,-11.9%,15.7%[59 µM]
Nc1c(Nc2ccccc2)c2ccccc2oc1=O,-3.3%,-8.5%,1.0,-33.8%,?,50.1µM*
Cc1cccc(NC(=O)C(Cc2ccccc2)NS(=O)(=O)c2ccc3c(c2)c(=O)n(C)c(=O)n3C)c1 (stereo unspecified),11.9%,nt,nt,-10.8%,89.1µM*,-8.7%[59 µM]
C/C(=C\c1ccccc1)CN1CCC(C(=O)N2CCCCC2)CC1,?,6.3%,-0.7,7.94µM*,?,?
S=c1[nH]nc(-c2ccccn2)n1/N=C/c1cccs1,19.4%,28.2µM*,-2.4,3.55µM*,8.91µM*,3.16µM*
Cc1cc(C)c(O)c(N)c1,nt,-17.2%,nt,nt,?,2.24µM*
CCCN1C(=O)/C(=C/c2nc3ccccc3c(=O)[nH]2)c2ccccc21,?,-17.6%,-11.7,?,?,?
CCN(C(=O)COc1ccccc1C(=O)NCc1ccccc1)C1CCS(=O)(=O)C1 (stereo unspecified),22.5%,7.3%,-4.2,3.8%,0.2%,?
